KCNQ2 pot – potentiators of rat KCNQ2 potassium channel | CHO-K1 KCNQ2, FluxOR thallium flux fluorescence; stronger effect = higher value | AID 2239, 2010 | actives 0.54% (n = 310,000) | Potassium voltage-gated channel subfamily KQT member 2 (Rattus norvegicus), O88943 | B-score at 10 µM;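 active = fluorescence ratio B-score at least 3 SD of library B-scores, with initial fluorescence B-score within 3 of them, cut at about 5.3 in these data; same plate scores as AID 2156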;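 also: B-score of peak minus minimum over baseline fluorescence ratio after K+ and Tl+ stimulus; positive B-score means potentiation of KCNQ2 with more thallium influx and brighter signal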
KCNQ2 block – rat KCNQ2 potassium channel inhibitors, primary screen, cell-based, CHO-K1, FluxOR thallium flux, B-score | Potassium voltage-gated channel subfamily KQT member 2 (Rattus norvegicus), O88943 | 20 min; stronger effect = lower value | B-score at 10 µM | actives 1.1% (n = 310,000) | AID 2156, 2009;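 active = fluorescence ratio B-score at most minus 3 library SDs, with starting brightness B-score within 2 library SDs, cut at about -5.5 in these data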
KCNQ2 block conf – rat KCNQ2 potassium channel inhibitors, confirmation, cell-based, thallium flux | shares compounds with KCNQ2 block | KCNQ2-expressing cells, inhibition; stronger effect = lower value | activity change, negative = inhibition, % at 10 µM | actives 57% (n = 1,000) | AID 493025, 2011;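 also: 0% = vehicle wells and values are ratio percent relative to vehicle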
KCNQ1 spec – human KCNQ1 channel inhibition, counter-screen for KCNQ2 inhibitor project, cell-based, FluxOR thallium flux; activity change, negative = inhibition, % at 10 µM; actives 15% (n = 1,000); KCNQ1-expressing cells, FluxOR thallium flux fluorescence; stronger effect = lower value; shares compounds with KCNQ2 block; AID 493026, 2011;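 active = activity change at least 3 SD of negative controls below their mean in both duplicate wells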;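 also: CHO cells stably transfected with KCNQ1 and depolarized by potassium stimulus; peak minus minimum fluorescence over baseline after thallium addition; 0% = vehicle negative control and -100% = blank without thallium stimulus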
Target sequence (P51787 whole entry, looked up): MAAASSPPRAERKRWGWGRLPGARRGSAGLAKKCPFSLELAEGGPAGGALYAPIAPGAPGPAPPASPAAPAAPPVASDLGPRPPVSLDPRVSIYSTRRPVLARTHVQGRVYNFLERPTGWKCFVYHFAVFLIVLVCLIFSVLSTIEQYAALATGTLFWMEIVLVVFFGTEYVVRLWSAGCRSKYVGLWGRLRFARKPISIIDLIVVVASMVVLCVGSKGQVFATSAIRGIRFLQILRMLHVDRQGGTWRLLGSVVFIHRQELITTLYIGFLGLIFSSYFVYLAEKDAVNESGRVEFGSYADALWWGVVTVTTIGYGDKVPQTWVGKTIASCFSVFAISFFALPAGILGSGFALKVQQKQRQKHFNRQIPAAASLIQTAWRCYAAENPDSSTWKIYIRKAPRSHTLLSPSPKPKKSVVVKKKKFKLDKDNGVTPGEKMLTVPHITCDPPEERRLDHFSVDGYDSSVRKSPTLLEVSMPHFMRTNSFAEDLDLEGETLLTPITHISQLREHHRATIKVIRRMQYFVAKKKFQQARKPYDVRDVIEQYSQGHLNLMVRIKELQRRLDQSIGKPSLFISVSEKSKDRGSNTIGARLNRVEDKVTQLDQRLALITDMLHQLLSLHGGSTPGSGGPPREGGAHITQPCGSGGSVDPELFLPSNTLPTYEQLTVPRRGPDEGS
CHO Tl ctr – thallium flux change in parental CHO cells, counter-screen for KCNQ2 inhibitor project | AID 493029, 2011 | activity change, % at 10 µM | actives 14% (n = 1,000) | shares compounds with KCNQ2 block | stronger effect = lower value;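 also: 0% = vehicle negative controls with stimulus buffer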
KCNQ2 patch conf – rat KCNQ2 channel inhibitors, confirmation, cell-based, automated patch clamp, single concentration | shares compounds with KCNQ2 block | KCNQ2-expressing cells, automated patch clamp current | calls only at 10 µM | actives 49% (n = 550)
The depositor's hits bear a star; i = inactive; / = no result given; + = active, no number. Only some compounds are listed: those with a hit (about 1.6% of all), similar ones and a draw of the others. Unless noted, no rule for the calls is given here.

SMILES	KCNQ2 pot	KCNQ2 block	KCNQ2 block conf	KCNQ1 spec	CHO Tl ctr	others
COc1ccc(CN2CCN(Cc3cc4ccccc4o3)CC2CCO)c(F)c1 (centres undefined)	/	i	/	/	/
O=C(N1CCN(c2ccccc2F)CC1)C12CC3CC(CC(C3)C1)C2	-7.6	-7.6*	-26%*	i	i	KCNQ2 patch conf=+
COc1ccccc1CNCc1ccc(C)cc1	/	i	/	/	/
CCc1ccc(-c2csc(NC(=O)C3CCCO3)c2C(=O)OC(C)C)cc1 (centres undefined)	-8.3	-8.3*	-29%*	i	i
COc1ccc(Nc2ccccc2NC(=O)c2ccccc2Br)cc1	-9.6	-9.6*	-22%*	i	i	KCNQ2 patch conf=+
C1CCCCCC(NCCN2CCNCC2)CCCCC1	/	i	/	/	/
COc1ccccc1C(=O)N/C(=C\c1cn(C)c2ccccc12)C(=O)N1CCOCC1	/	i	/	/	/
C=CCNc1nc(NCc2ccco2)nc(OCC)n1	0.28	i	/	/	/
CCN(CC)S(=O)(=O)c1ccc(N2CCOCC2)c(NC(=O)CCOc2ccccc2)c1	/	i	/	/	/
COc1ccccc1Nc1nc(N)nc(CN2CCN(Cc3ccccc3)CC2)n1	-9.9	-9.9*	-18%*	i	i	KCNQ2 patch conf=i
CS/C(=C\[N+](=O)[O-])Nc1ccc(F)cc1	1	i	/	/	/
OCCN1CCN(C2Cc3cc(Cl)ccc3Sc3ccc(Cl)cc32)CC1 (centres undefined) (tested in a mixture with another compound)	/	i	/	/	/
COc1ccc(-c2cc(C(=O)NN3CCOCC3)c3ccccc3n2)cc1OC	0.26	i	/	/	/
CSc1nnc([C@@H]2CCCN2C(=O)OC(C)(C)C)o1	/	i	/	/	/
Oc1c(Br)cc(/C=N/n2c(-c3ccccc3)n[nH]c2=S)c(Br)c1O	/	i	/	/	/
CCOC(=O)N1CCN(S(=O)(=O)/C=C/c2ccccc2)CC1	0.73	i	/	/	/
CN(C(=O)c1nn(C)c2c1CSc1ccccc1-2)c1ccccc1Cl	-6.7	-6.7*	-37%*	-40%*	-34%*	KCNQ2 patch conf=i
COc1ccc(Cc2c[nH]c(=O)[nH]c2=O)cc1	/	i	/	/	/
O=C(Nc1ccc(NC(=O)c2ccccc2)nc1)c1ccncc1	2.2	i	/	/	/
CCOC(=O)N1C/C(=C\c2ccccc2)C(=O)/C(=C/c2ccccc2)C1	-6.9	-6.9*	-33%*	i	i	KCNQ2 patch conf=i
Cn1c(-c2ccc3c(c2)OCO3)cnc1NCc1cccc(Cl)c1	-9	-9*	i	i	i
CCOc1ccc(N2Cc3ncccc3C2=O)cc1	0.03	i	/	/	/
Cc1ccc(OCC(=O)N(Cc2ccccc2)c2ccccn2)cc1	-8.2	-8.2*	i	i	i
CSCCC(NC(=O)c1ccc(Cl)cc1)C(=O)OCC(=O)Nc1cc(Cl)ccc1C (centres undefined)	-6.8	-6.8*	-26%*	i	i	KCNQ2 patch conf=+
COc1ccc(/C=C/C(=O)N2CCCc3ccccc32)c(OC)c1	/	i	/	/	/
SMILES	KCNQ2 pot	KCNQ2 block	KCNQ2 block conf	KCNQ1 spec	CHO Tl ctr	others
CCCN1C(=O)c2ccccc2NC1c1ccc(Cl)c(Cl)c1 (centres undefined)	/	i	/	/	/
N#Cc1ccc(/C=C/C(=O)c2cccnc2)cc1	-11	-11*	-29%*	i	i	KCNQ2 patch conf=i
C=CCN(c1nc(C)cc(OC)n1)S(=O)(=O)c1ccc(C)cc1	/	i	/	/	/
CCN(CC(=O)Nc1ccc(NC(C)=O)cc1)C(=O)C(c1ccccc1)c1ccccc1	0.34	i	/	/	/
CC1=CC(C)(C)N(S(=O)(=O)c2ccc(C)cc2)c2ccc(C)cc21	/	i	/	/	/
Cc1cc(C)c2ccc(NN)nc2c1O	/	i	/	/	/
N=c1c(S(=O)(=O)c2ccc(Cl)cc2)cc2c(=O)n3ccccc3nc2n1Cc1cccnc1	/	i	/	/	/
CCOC(=O)N1CCC(N(CCOC)C(=O)Nc2ccc(Cl)c(Cl)c2)CC1	-9.4	-9.4*	-25%*	i	i
CCN(CC)C(=O)CSc1nc2ccccc2c(=O)n1CC	0.8	i	/	/	/
Cc1cc(C)n2nc(C(=O)N3CCCC(N4CCN(c5ccccc5C)CC4)C3)cc2n1 (centres undefined)	/	i	/	/	/
CC1CCC(=C(C#N)c2nc(-c3cc4ccccc4oc3=O)cs2)CC1 (centres undefined)	-8.5	-8.5*	i	i	i
COc1cc(CNCCNC(=O)c2cccs2)cc(OC)c1OC	0.34	i	/	/	/
COC(=O)C1Cc2c([nH]c3ccccc23)C(C)N1 (centres undefined)	0.85	i	/	/	/
Cc1cccc(-c2noc(CN(C(=O)CCc3ccccc3)C(C)C)n2)c1	-8	-8*	-36%*	-36%*	-28%*	KCNQ2 patch conf=i
COc1ccccc1-c1ocnc1C(=O)Nc1ccc(N2CCOCC2)cc1N1CCOCC1	/	i	/	/	/
CCOC(=O)C1C(CC)NC(=S)NC1(C)O (centres undefined)	1.2	i	/	/	/
COc1ccccc1NC(=O)c1cc(-c2ccc(C)o2)nc2ccccc12	-8.1	-8.1*	-34%*	i	i	KCNQ2 patch conf=+
Cc1ccnc(N2CCC(C(=O)Nc3cccc(C(F)(F)F)c3)CC2)n1	/	i	/	/	/
CCOc1cc(-c2nc3ccccn3c2NCC2CCCO2)ccc1O (centres undefined)	-9.6	-9.6*	i	i	i
CCOC(=O)N1CCC(n2c(SCC(=O)NCCC3=CCCCC3)nc3ccccc3c2=O)CC1	-7.5	-7.5*	i	i	i
O=C(C1CCC(=O)N(C2CCCC2)C1)N1CCC(Oc2cccc(F)c2)CC1 (centres undefined)	0.43	i	/	/	/
CN(CCc1ccccn1)C1CCCN(S(=O)(=O)c2ccccc2)C1 (centres undefined)	/	i	/	/	/
O=C(O)CSCC(=O)Nc1ccc(S(=O)(=O)N2CCCCC2)cc1	/	i	/	/	/
C=CCNCc1cccn1-c1sc2c(c1C#N)CCCC2	0.43	i	/	/	/
COCCn1c(SC(C(=O)Nc2cc(C)ccc2OC)c2ccccc2)nnc1-c1ccc(Cl)cc1 (centres undefined)	-9.5	-9.5*	i	i	i
CN1CCN(c2ccccc2NC(=O)c2ccc(F)cc2)CC1	0.74	i	/	/	/
c1ccc(C(c2nnnn2C2CCCC2)N2CCN(c3nc4ccccc4s3)CC2)cc1 (centres undefined)	/	i	/	/	/
COc1ccccc1NC(=S)N1CCCCCC1	0.21	i	/	/	/

Source: PubChem
